Data from PMC11574364.

Target: T1, STAU2(4) (Homo sapiens, UniProt Q9NUL3)
T1 sequence: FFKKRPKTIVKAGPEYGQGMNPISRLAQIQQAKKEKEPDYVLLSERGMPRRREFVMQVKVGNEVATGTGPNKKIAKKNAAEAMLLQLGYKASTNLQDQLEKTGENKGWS
Assay: protein domain microarray probed with biotinylated miRNA; Domain array: 20 mM Tris-HCl pH 7.4, 200 mM KCl, 0.2 mM EDTA, 0.05% NP40, 2 ug/ul heparin, overnight 4 C. ORF array: PBS pH 7.0 with RNase inhibitor, 100 ng RNA; high values mean tight binding
Conditions: ssRNA

| Sequence | binding signal [fluorescence intensity] |
| --- | --- |
| UGAGGUAGUAGGUUGUGUGGUU | 275.8 ± 2.53 |
| CAGUGCAAUGAUGAAAGGGCAU | 92.53 ± 0.0283 |
| UGAGGUAGUAGGUUGUAUAGUU | 31.34 ± 0.269 |
| AGAGGUAGUAGGUUGCAUAGUU | 100.36 ± 0.0283 |
| UGAGGUAGUAGGUUGUAUGGUU | 168 ± 2.52 |

Target: T2, RBM19(1) (Homo sapiens, UniProt Q9Y4C8)
T2 sequence: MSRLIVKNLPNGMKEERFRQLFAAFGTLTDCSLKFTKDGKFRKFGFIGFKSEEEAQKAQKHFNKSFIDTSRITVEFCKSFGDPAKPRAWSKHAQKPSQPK
Assay: as above
Conditions: ssRNA

| Sequence | binding signal [fluorescence intensity] |
| --- | --- |
| UGAGGUAGUAGGUUGUGUGGUU | 592 ± 96.6 |
| CAGUGCAAUGAUGAAAGGGCAU | 249 ± 33.6 |
| UGAGGUAGUAGGUUGUAUAGUU | 132 ± 21 |
| AGAGGUAGUAGGUUGCAUAGUU | 400 ± 17.2 |
| UAGCUUAUCAGACUGAUGUUGA | 37.3 ± 6.15 |
| UGAGGUAGUAGGUUGUAUGGUU | 519 ± 35.8 |

Target: T3, RBM11 (Homo sapiens, UniProt P57052)
T3 sequence: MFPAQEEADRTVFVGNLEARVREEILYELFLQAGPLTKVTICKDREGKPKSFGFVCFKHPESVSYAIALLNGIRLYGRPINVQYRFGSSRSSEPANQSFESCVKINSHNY
Assay: as above
Conditions: ssRNA

| Sequence | binding signal [fluorescence intensity] |
| --- | --- |
| UGAGGUAGUAGGUUGUGUGGUU | 26.6 ± 2.58 |
| CAGUGCAAUGAUGAAAGGGCAU | 25.7 ± 8.53 |
| AGAGGUAGUAGGUUGCAUAGUU | 28 ± 4.14 |
| UGAGGUAGUAGGUUGUAUGGUU | 36.7 ± 5.74 |
